# Measurements published in PubChem BioAssay (Tox21).
# Active and inactive are the calls of the source. Calls come from the whole dose curve; as a rule, active = well fitted curve in the direction sought with a large enough effect in the repeat runs; inconclusive = weak or mixed curves; inactive = flat fitted curve, though single readings scatter.
# Experiment: qHTS assay to test for compound auto fluorescence at 535 nm (green) in HEK293 cells (AID 720680)
# Settings: green autofluorescence 485/535 nm; series mostly up to 91.3 µM; fluorescence, % of fluorescein: at the top concentration
# Excerpt: U.S. Tox21 Program National Center for Advancing Translational Sciences [NCATS] NIH Chemical Genomics Center [NCGC] U.S. Environmental Protection Agency [EPA] National Institutes of Environmental Health Sciences [NIEHS] National Toxicology Program [NTP] U.S. Food and Drug Administration [FDA] Tox21 Assay Overview: Compound auto fluorescence often interferes with screening of the compound library against various biological targets and signaling pathways. Some of these compounds may have fluorophoric properties. Such properties may interfere with the assay outputs resulting in false positives and/or negatives. To decrease such complications and ensure the compound activities are relevant in terms of biological response, the Tox21 10K compound library was screened for auto fluorescence. From the fluorophores used as reporter signals in our screening assays, the auto fluorescence equivalencies of compounds against three fluorophores have been evaluated: Triamterene, Fluorescein and Rose Bengal sodium for blue, green and red fluorescence, respectively. The fluorescence intensities were measured using Excitation/Emission wavelengths at 405/460nm, 485/535nm and 540/590nm for blue, green and red labels, respectively. This assay includes the green fluorescence data.
# Tox21 Assay Protocol Summary: 2,000 HEK293 cells in 5 uL of culture medium containing 10% dialyzed FBS per well were dispensed into black wall/clear bottom 1536-well plates using a Multidrop Combi Dispenser (Thermo Scientific). The assay plates were incubated for 4-5 hr at 37C to allow cell attachment to the well bottom, followed by the transfer of 23 nL compound or DMSO vehicle by a pintool work station (Kalypsys, San Diego, CA). After the assay plates were incubated overnight at 37C and 5% CO2, fluorescence intensities in the assay plates were measured by an Envision (PerkinElmer, Shelton, CT) plate reader using three labels for measuring blue, green and red fluorescence at […] 460, 535 and 590nm respectively.
# % is set by controls: 0 for no effect and ±100 for the full control effect.
SMILES,"fluorescence, % of fluorescein",outcome
CC(=O)c1ccccc1[N+](=O)[O-],0.0387% (inactive),–
O=C(c1ccccc1O)c1ccccc1O,0.0438% (inactive),–
C=CCOCC(O)CO (stereo not given),-0.0985% (inactive),–
CC(C)(C)OC(=O)c1cccc(N)c1,-0.0025% [at 95.7 µM] (inactive),–
CC1=NS(=O)(=O)c2cc(Cl)ccc2N1,-0.0022% [at 46 µM] (inactive),–
CCC(C)(CCCC(C)C)OC(C)=O (stereo not given),0.0219% (inactive),–
C=CN1CCCCCC1=O,0.0419% (inactive),–
O=S(=O)(O)c1cccc2ccccc12,0.0206% (inactive),–
C1CCC2=NCCCN2CC1,0.0289% (inactive),–
Clc1cc(Cl)c(Cl)nc1Cl,-0.0931% (inactive),–
NCCCC[C@H](N[C@@H](CCc1ccccc1)C(=O)O)C(=O)N1CCC[C@H]1C(=O)O,-0.012% [at 18.6 µM] (inactive),–
CC(C(=O)O)c1cccc(Oc2ccccc2)c1 (stereo not given),0.0474% [at 18.6 µM] (inactive),–
Cc1nc2ccc(CN(C)c3ccc(C(=O)N[C@@H](CCC(=O)O)C(=O)O)s3)cc2c(=O)[nH]1,–,inactive
CC(N)C12CC3CC(CC(C3)C1)C2 (stereo not given),-0.0044% [at 46 µM] (inactive),–
Cc1cccc(C)c1NC(=O)CC12CCCN1CCC2,0.101% [at 46 µM] (inactive),–
C[N+](C)(CCOc1ccccc1)Cc1cccs1,0.0042% [at 46 µM] (inactive),–
CN1C(C)(C)CC(O)CC1(C)C,0.0761% (inactive),–
CC(C)(C)C(=O)Oc1ccc(S(=O)(=O)Nc2ccccc2C(=O)NCC(=O)O)cc1,-0.0539% [at 46 µM] (inactive),–
Cc1ccc(C(=O)c2ccc(CC(=O)O)n2C)cc1,-0.0701% [at 18.6 µM] (inactive),–
NO,0.0129% [at 95.7 µM] (inactive),–

SMILES,"fluorescence, % of fluorescein",outcome
NC(=O)N1c2ccccc2CC(=O)c2ccccc21,-0.152% [at 46 µM] (inactive),–
CC(C)C[C@@H](N)C(=O)O,0.131% [at 46 µM] (inactive),–
CCCCOC(=O)CCC(C)=O,-0.0284% (inactive),–
CO[C@@]1(NC(=O)C(C(=O)O)c2ccc(O)cc2)C(=O)N2C(C(=O)O)=C(CSc3nnnn3C)CO[C@@H]21 (stereo not given in full),0.0617% [at 18.6 µM] (inactive),–
CN1[C@@H]2CC[C@H]1CC(OC(=O)C(O)c1ccccc1)C2 (stereo not given in full),–,inactive
CC1=CCC(O)(C(C)C)CC1 (stereo not given),0.084% (inactive),–
C[C@H]1C[C@H]2[C@@H]3CCC4=CC(=O)C=C[C@]4(C)[C@H]3C(=O)C[C@]2(C)[C@@]1(O)C(=O)CO,-0.0505% [at 46 µM] (inactive),–
CCCCCCCCCCOc1cc2c(=O)c(C(=O)OCC)c[nH]c2cc1OCC,-0.0243% [at 46 µM] (inactive),–
COCCOC[C@H](CC1(C(=O)NC2CCC(C(=O)O)CC2)CCCC1)C(=O)Oc1ccc2c(c1)CCC2 (stereo not given in full),0.0536% (inactive),–
COc1cc(C(=O)OC(COCCC(C)C)CN2CCOCC2)cc(OC)c1OC (stereo not given),0.0441% [at 46 µM] (inactive),–
Cc1c(N)c(=O)n(-c2ccccc2)n1C,-0.0771% [at 18.6 µM] (inactive),–
CCN(C=O)CC,0.123% [at 95.7 µM] (inactive),–
CC(C)C1CCC(O)CC1 (stereo not given),0.055% (inactive),–
CC(=O)C1CCCCC1=O (stereo not given),0.0141% (inactive),–
Nc1ccn([C@@H]2O[C@H](CO)[C@@H](O)C2O)c(=O)n1 (stereo not given in full),–,inactive
NC(=O)Cc1cccc2ccccc12,-0.0846% (inactive),–
CC(C)[C@H]1CC[C@@H](C)CC1=O,0.0447% (inactive),–
CCOC(=O)C1=NOC(c2ccccc2)(c2ccccc2)C1,0.003% (inactive),–
O=S(=O)(O)c1cccc2c(S(=O)(=O)O)cccc12,-0.0032% (inactive),–
COc1cc(-c2ccc(=O)[nH]n2)ccc1OC(F)F,-0.0259% [at 46 µM] (inactive),–
